Drawing on PubChem BioAssay, this text covers composite z-score for 35 molecules.

The subject of this assay is Human papillomavirus type 1a E7 protein (residues 1-88). The experiment in a line: HPV1a E7 small-molecule binders, primary screen, biochemical, small-molecule microarray, residues 1-88, 635 nm (AID 1129). To be noted: small-molecule microarray binding, fluorescence 635 nm; higher = more signal.
The molecule `COc1ccc([Si](C)(C)[C@@H]2[C@@H](CCO)O[C@]3(C(=O)N(Cc4cccc(N5CCOC5=O)c4)c4ccccc43)[C@H]2C)cc1` had a composite z-score of 0.981. In turn, `COCCOC(=O)N1C(=O)[C@@]2(c3ccccc31)[C@H](C(N)=O)[C@H]1C(=O)O[C@H](c3ccccc3)[C@H](c3ccccc3)N1[C@@H]2c1ccc(O)cc1` yielded a composite z-score of 1.04.

With `O=C1C[C@@](C(=O)NCc2ccccc2)(c2ccc([N+](=O)[O-])cc2)[C@@H](c2ccc(CO)cc2)N1CC12CC3CC(CC(C3)C1)C2`, the composite z-score came to 1.19. In turn, `COCC(=C=CC[C@H](O)c1cccc(OCCO)c1)CCO` registered a composite z-score of 0.0665. Then `COCCCNC(=O)[C@@]1(Cc2ccccc2CN=[N+]=[N-])N=C(c2ccc(OCCCO)cc2)O[C@H]1c1ccccc1CN=[N+]=[N-]`, with 1.19; and `COC(=O)[C@]1(Cc2ccccc2)N=C(c2ccc(OCCCO)cc2)O[C@@H]1c1ccccc1N=[N+]=[N-]`, with 1.2. In turn, `COC(=O)[C@@]1(Cc2ccc(F)cc2)[C@H]2c3cc(C(=O)N(C)C)n(Cc4ccc(C)o4)c3C[C@H]2CN1C(=O)c1ccccc1` yielded a composite z-score of 0.761. Regarding `CC(C)=CCCC(C)=CC(O)C1C=CC2C(=O)N(c3ccccc3)C(=O)C2N1Nc1ccc(C(C)C)cc1` (stereo not given), the composite z-score was 1.22. For the molecule `COc1ccccc1CN1C(=O)c2ccccc2[C@@H](C(=O)NCc2ccccc2)[C@@H]1c1ccc(CO)cc1`, the composite z-score amounted to 0.464. For the molecule `CC#CC(=O)Oc1ccc(Br)cc1C=CC(=O)OCC`, the composite z-score was found to be 1.06.

The molecule `O=C(NC1CC1)[C@@H]1c2ccccc2C(=O)N(C2Cc3ccccc3C2)[C@H]1c1ccc(CO)cc1` gave a composite z-score of 1.18. `COCCCNC(=O)[C@@H]1c2ccccc2C(=O)N(Cc2ccccc2OC)[C@H]1c1ccc(CO)cc1`: the composite z-score turned out to be 0.133. As to `O=C(O)[C@H](Cc1ccccc1)n1cc(-c2ccccc2)nn1`, the composite z-score turned out to be 0.6. In the case of `C=CC[C@]1(C(=O)NCc2ccccc2)N=C(c2ccc(OCCCO)cc2)O[C@H]1c1ccccc1CN=[N+]=[N-]`, the composite z-score was 1.21. As for `CN1C(=O)C2C=CC(C(O)c3ccc(F)cc3)N(N(c3ccccc3)c3ccccc3)C2C1=O` (stereo not given), the composite z-score came to 0.619. In turn, `C=CCC(OC(C)=O)[C@@H]1[C@@H](N(Cc2ccc(-c3cccc(C(F)(F)F)c3)o2)C(=O)Cc2ccc(OC)cc2)c2cc(OCCCO)ccc2N1C(=O)c1ccc2ccccc2c1` (stereo not given in full) gave a composite z-score of -0.811. Consider `CN(C)CCCCCCNC(=O)[C@@H]1C[C@@H]2C(=O)N[C@@H](CCCC[N+](C)(C)C)C(=O)N2[C@@H]1c1ccc(O)cc1`, for which the composite z-score was -0.396. With `CC(C)CNC(=O)[C@@]1(Cc2ccccc2I)c2ccccc2C(=O)N(Cc2ccccc2C(F)(F)F)[C@H]1c1ccc(CO)cc1`, the composite z-score amounted to 0.0788. Consider `C=CC[C@]1(C(N)=O)N=C(c2ccc(OCCCO)cc2)O[C@H]1c1ccccc1`, for which the composite z-score was 1.08. `COCCCNC(=O)[C@@]1(Sc2ccc(C)cc2)CC(=O)N(Cc2ccccc2Cl)[C@@H]1c1ccc(CO)cc1`: the composite z-score is 1.12. As for `CCCC=C(CCC)[C@@H](NC(=O)OCC(C)C)c1ccccc1`, the composite z-score was 1.15. `OCC1C=C(/C=C/c2ccccc2)CN1Cc1ccccc1Br` (stereo not given): the composite z-score worked out at 0.278. In turn, `CN1C(=O)C2C=CC(C(O)C=Cc3ccc([N+](=O)[O-])cc3)N(Nc3ccccc3)C2C1=O` (stereo not given) had a composite z-score of 1.24. Molecule `COC(=O)[C@@]1(Cc2ccccc2)[C@H]2c3cc(C(=O)N4CCCC4)n(Cc4ccc(O)c(OC)c4)c3C[C@H]2CN1C(=O)c1ccccc1` yielded a composite z-score of 1.27. Turning to `CN(C)CCCCCCNC(=O)[C@@H]1C[C@@H]2C(=O)N3CCC[C@H]3C(=O)N2[C@@H]1c1ccc(O)cc1`, the composite z-score was determined as 1.11. For `C[N+](C)(C)CCCC[C@@H]1NC(=O)[C@H]2C[C@@H](C(=O)NCCCCCCNC(=O)CS)[C@@H](c3ccc(O)cc3)N2C1=O`, the composite z-score is -0.0478. In turn, `COC(=O)C(CC#Cc1ccc2c(c1)[C@]1(C(=O)N2)[C@H](c2ccccc2OCCO)N2[C@H](c3ccccc3)[C@H](c3ccccc3)OC(=O)[C@H]2[C@@H]1C(=O)O)C(=O)OC` returned a composite z-score of 1.16. Consider `NCCCCCNC(=O)[C@H]1C[C@H]2C(=O)N3CCC[C@H]3C(=O)N2[C@H]1c1ccc(O)cc1`, for which the composite z-score amounted to 1.15. `C=CCC(OC(C)=O)[C@@H]1[C@@H](N(Cc2ccc(-c3ccccc3)cc2)C(=O)Cc2ccc(F)cc2)c2cc(OCCCO)ccc2N1C(=O)c1ccc2ccccc2c1` (stereo not given in full) gave a composite z-score of -0.0066. Molecule `CCOc1ccc(N2C(=O)CSC2c2cccc([N+](=O)[O-])c2)cc1` (stereo not given) yielded a composite z-score of 0.636. On to `C=C(CCCC)/C(=C/C[C@H](OC(C)=O)c1ccccc1OCCO)c1cnc2ccccc2c1`, for which the composite z-score is 0.545. `C=CC[C@]1(C(N)=O)COC(c2ccc(OCCCO)cc2)=N1` yielded a composite z-score of 0.017. In turn, `COCCOC(=O)N1C(=O)[C@@]2(c3cc(C#CC4=CCCCC4)ccc31)[C@H](C(N)=O)[C@H]1C(=O)O[C@H](c3ccccc3)[C@H](c3ccccc3)N1[C@@H]2c1ccc(O)cc1` had a composite z-score of 1.18. Then `O=C1O[C@@H](c2ccccc2)[C@@H](c2ccccc2)N2[C@@H](c3ccc(OCCO)cc3)[C@]3(C(=O)Nc4ccc(C#CC5=CCCCC5)cc43)[C@@H](C(=O)N3CCCCCCC3)[C@H]12`, with 1.23. On to `COc1ccc([Si](C)(C)[C@@H]2[C@@H](CCn3cc([C@H](O)c4ccccc4)nn3)O[C@]3(C(=O)N(Cc4cccc(N5CCC5=O)c4)c4ccccc43)[C@H]2C)cc1`, for which the composite z-score amounted to 0.227.
